Test results from PubChem BioAssay (Tox21).
Inconclusive results are not listed. Calls of active or inactive are those of the source. Unless noted, calls follow the shape of the dose curve; as a rule, active = well fitted curve in the direction sought with a large enough effect in the repeat runs; inconclusive = weak or mixed curves; inactive = no such curve, though single readings can be large; an effect the other way counts as inactive or inconclusive.

Experiments:
[1] = A CellTox Green Cytotoxicity Assay to monitor cytotoxicity in HepG2 cells - 8 hour (AID 1224890); also: nearly all actives have a fitted effect of over 45% in size
Method in brief: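 Cells and non-lytic dye reagent are dispensed together (600 HepG2 cells/well) and incubated 5 h before DMSO compound transfer. Kinetic fluorescence is then recorded in the same wells during 40 h at 37 C.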

[2] = qHTS assay to identify small molecule antagonists of the estrogen receptor alpha (ER-alpha) signaling pathway using the BG1 cell line in the presence of 0.1 nM 17-beta-estradiol - cell viability counter screen (AID 1259241); also: nearly all actives have a fitted effect of over 40% in size
Method in brief: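 The cell line endogenously expresses full-length ER-alpha and carries four EREs driving luciferase. Cells are cultured 5 days hormone-free, treated 22 hr with compounds and 0.1 nM estradiol, then viability is read by fluorescence.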

[3] = qHTS assay to identify small molecule antagonists of the androgen receptor (AR) signaling pathway using the MDA cell line in the presence of 0.5 nM R1881 - cell viability counter screen (AID 1259242); also: nearly all actives have a fitted effect of over 45% in size
Method in brief: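 Steps: plate MDA-kb2 cells, rest 5 hr at 37C without CO2; pin in compounds in DMSO; add R1881 to 0.5 nM final; incubate 16 hr; add CellTiter-Fluor, 30 min; read fluorescence.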

[4] = molecular target: Androgen receptor (Homo sapiens) (UniProt P10275); experiment: qHTS assay to identify small molecule antagonists of the androgen receptor (AR) signaling pathway using the MDA cell line in the presence of 0.5 nM R1881 (AID 1259243); also: nearly all actives have a fitted effect of over 50% in size; also: potency is read from the fitted curve at half-maximal effect
Method in brief: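 Stably transfected MDA-kb2 cells express luciferase from an MMTV promoter bearing both AR and GR response elements. Compounds plus 0.5 nM R1881 (final) were incubated 16 hr at 37C without CO2, then luminescence measured.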

[5] = molecular target: Estrogen receptor (Homo sapiens) (UniProt P03372); experiment: qHTS assay to identify small molecule antagonists of the estrogen receptor alpha (ER-alpha) signaling pathway using the BG1 cell line in the presence of 0.1 nM 17-beta-estradiol (AID 1259244); also: nearly all actives have a fitted effect of over 50% in size
Method in brief: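 Antagonist mode: compounds in DMSO are pinned onto VM7Luc4E2 reporter cells, 0.1 nM final 17beta-estradiol is added, and after 22 h at 37C luciferase luminescence is measured with ONE-Glo.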

[6] = qHTS assay to identify small molecule HDAC inhibitors (AID 1259364);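 also: wild-type HCT-116 cells with endogenous class I/II HDAC activity; top concentration of the series differs between compounds; nearly all actives have a fitted effect of over 45% in size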
Method in brief: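 Cells (HCT-116, wild type) are seeded at 1,500 per well, incubated overnight, treated with compound in DMSO for 2 hr, then developed with HDAC-Glo I/II reagent for 30 min at room temperature.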

[7] = qHTS assay to identify small molecule HDAC inhibitors - cell viability counter screen (AID 1259365); also: series mostly up to about 92 µM; nearly all actives have a fitted effect of over 50% in size
Method in brief: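 Viability readout: CellTiter-Glo luminescence. Wild-type HCT-116 cells, 2hr compound treatment following overnight attachment at 37 C.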

[8] = qHTS assay to identify small molecule antagonists of the sonic hedgehog signaling (Shh) pathway - cell viability counter screen (AID 1259367); also: nearly all actives have a fitted effect of over 55% in size
Method in brief: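 Viability was read by CellTiter-Fluor fluorescence in the same wells, reagent added 23 hr into compound treatment and incubated 1 hr at 37C. The 3T3 Gli1-Luc reporter cells (2,000/well) received conditioned medium after compound and ran 24 hr.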

[9] = qHTS assay to identify small molecule antagonists of the sonic hedgehog signaling (Shh) pathway (AID 1259369; calls by dose curve; also: nearly all actives have a fitted effect of over 45% in size)
Method in brief: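 Cells are plated and held 4hr at 37 C, compounds (DMSO) are pinned in, conditioned medium is added to stimulate the pathway, and after 24hr luciferase reagent is added for 30min before luminescence is read.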

[10] = molecular target: Estrogen receptor beta (Homo sapiens) (UniProt Q92731); experiment: qHTS assay to identify small molecule antagonists of the estrogen receptor beta (ER-beta) signaling pathway (AID 1259378; active = well fitted inhibition curve with a large enough effect in the signal ratio in the repeat runs, not every such curve was filed as active; the % refers to the signal ratio)
Method in brief: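 Antagonist mode: compounds added to beta-lactamase reporter HEK293T ER-beta-UAS cells stimulated with E2 (1nM final), 16 hr at 37C. LiveBLAzer B/G FRET substrate, 2 hours room temperature, fluorescence read-out.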

[11] = qHTS assay to identify small molecule agonists of the androgen receptor (AR) signaling pathway in the presence of an antagonist - cell viability counter screen (AID 1259379);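 also: MDA-kb2 human breast cancer cells carrying an MMTV luciferase reporter; series mostly up to about 92 µM; nearly all actives have a fitted effect of over 25% in size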
Method in brief: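 Cytotoxicity is assessed by CellTiter-Fluor in MDA-kb2 cells carrying an MMTV-driven luciferase reporter. Cells receive 3.0uM nilutamide plus compounds at 15 concentrations and incubate 16 hr at 37C without CO2 before fluorescence reading.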

[12] = qHTS assay to identify small molecule agonists of the estrogen receptor beta (ER-beta) signaling pathway - cell viability counter screen (AID 1259380); also: nearly all actives have a fitted effect of over 30% in size
Method in brief: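 Cytotoxicity is measured in parallel with the reporter screen: after 16 hr compound exposure at 37C and a 2 hr LiveBLAzer step, CellTiter-Glo is added to the same ER-beta-UAS-bla HEK293T wells and luminescence read after 30 min.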

[13] = molecular target: Androgen receptor (Homo sapiens) (UniProt P10275); experiment: qHTS assay to identify small molecule agonists of the androgen receptor (AR) signaling pathway in the presence of an antagonist (AID 1259381; calls by dose curve; also: nearly all actives have a fitted effect of over 15% in size)
Method in brief: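 Agonist-mode confirmation screen: human MDA-kb2 cells stably expressing luciferase under an MMTV promoter bearing AR and GR response elements, co-treated with 3.0uM nilutamide (final). Luminescence measured after 16hr compound incubation.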

[14] = qHTS assay to identify small molecule antagonists of the estrogen receptor beta (ER-beta) signaling pathway - cell viability counter screen (AID 1259382);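 also: HEK293T cells carrying ER-beta-UAS-bla reporter stimulated with estradiol; series mostly up to about 92 µM; nearly all actives have a fitted effect of over 55% in size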
Method in brief: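 Cytotoxicity counter screen multiplexed with the beta-lactamase antagonist assay: GripTite HEK293T ER-beta-bla cells were treated 16 hr with test chemicals in the presence of 1nM 17-beta-estradiol, and viability was measured by CellTiter-Glo.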

[15] = molecular target: Estrogen receptor (Homo sapiens) (UniProt P03372); experiment: qHTS assay to identify small molecule agonists of the estrogen receptor alpha (ER-alpha) signaling pathway in the presence of an antagonist (AID 1259383; calls by dose curve; also: top concentration of the series differs between compounds; nearly all actives have a fitted effect of over 15% in size)
Method in brief: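 Agonist-mode confirmation in the presence of the ER antagonist ICI-182,780 at 10.0nM final. Breast-derived VM7Luc4E2 reporter cells were exposed to compounds for 22hr, and ERE-driven luciferase was quantified by luminescence.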

[16] = qHTS assay to identify small molecule agonists or antagonists of the thyroid stimulating hormone receptor (TSHR) signaling pathway - wild type cell line counter screen (AID 1259384; calls by dose curve)
Method in brief: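 Counter screen in untransfected Hek293: compounds (15-point titration, triplicate) plus phosphodiesterase inhibitor Ro20-1724 added after 18 h plating; 30 min RT. Intracellular cAMP via competitive d2/cryptate immunoassay, 1 h incubation.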

[17] = qHTS assay to identify small molecule agonists of the sonic hedgehog signaling (Shh) pathway - cell viability counter screen (AID 1259366); also: nearly all actives have a fitted effect of over 50% in size
Method in brief: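 Viability measured fluorometrically (CellTiter-Fluor, 1hr, 37C) in 3T3 Gli1-Luc reporter cells after 23hr compound exposure within a 24hr incubation at 37C/5% CO2.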

[18] = qHTS assay to identify small molecule agonists of the sonic hedgehog signaling (Shh) pathway (AID 1259368; calls by dose curve;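 also: NIH/3T3-derived 3T3Gli1-Luc cells carrying a stable Gli1-driven firefly luciferase reporter; series mostly up to about 92 µM; nearly all actives have a fitted effect of over 15% in size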)
Method in brief: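 Cells of a mouse NIH/3T3 clone stably expressing luciferase under the Gli1 transcriptional response element are exposed to test chemicals for 24 hr at 37 C. Pathway activation is detected as a rise in luminescence.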

[19] = molecular target: Estrogen receptor beta (Homo sapiens) (UniProt Q92731); experiment: qHTS assay to identify small molecule agonists of the estrogen receptor beta (ER-beta) signaling pathway (AID 1259377; active = well fitted activation curve with a large enough effect in the signal ratio in the repeat runs, not every such curve was filed as active; the % refers to the signal ratio)
Method in brief: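 A UAS-controlled beta-lactamase reporter in ER-beta-UAS-bla HEK293T cells reports receptor activation. Compounds act for 16 hr at 37C in 2% charcoal-stripped serum, and a FRET substrate is read by fluorescence after 2 hours.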

Measured: Potency

Sequence of Androgen receptor (Homo sapiens) (P10275 whole entry, looked up): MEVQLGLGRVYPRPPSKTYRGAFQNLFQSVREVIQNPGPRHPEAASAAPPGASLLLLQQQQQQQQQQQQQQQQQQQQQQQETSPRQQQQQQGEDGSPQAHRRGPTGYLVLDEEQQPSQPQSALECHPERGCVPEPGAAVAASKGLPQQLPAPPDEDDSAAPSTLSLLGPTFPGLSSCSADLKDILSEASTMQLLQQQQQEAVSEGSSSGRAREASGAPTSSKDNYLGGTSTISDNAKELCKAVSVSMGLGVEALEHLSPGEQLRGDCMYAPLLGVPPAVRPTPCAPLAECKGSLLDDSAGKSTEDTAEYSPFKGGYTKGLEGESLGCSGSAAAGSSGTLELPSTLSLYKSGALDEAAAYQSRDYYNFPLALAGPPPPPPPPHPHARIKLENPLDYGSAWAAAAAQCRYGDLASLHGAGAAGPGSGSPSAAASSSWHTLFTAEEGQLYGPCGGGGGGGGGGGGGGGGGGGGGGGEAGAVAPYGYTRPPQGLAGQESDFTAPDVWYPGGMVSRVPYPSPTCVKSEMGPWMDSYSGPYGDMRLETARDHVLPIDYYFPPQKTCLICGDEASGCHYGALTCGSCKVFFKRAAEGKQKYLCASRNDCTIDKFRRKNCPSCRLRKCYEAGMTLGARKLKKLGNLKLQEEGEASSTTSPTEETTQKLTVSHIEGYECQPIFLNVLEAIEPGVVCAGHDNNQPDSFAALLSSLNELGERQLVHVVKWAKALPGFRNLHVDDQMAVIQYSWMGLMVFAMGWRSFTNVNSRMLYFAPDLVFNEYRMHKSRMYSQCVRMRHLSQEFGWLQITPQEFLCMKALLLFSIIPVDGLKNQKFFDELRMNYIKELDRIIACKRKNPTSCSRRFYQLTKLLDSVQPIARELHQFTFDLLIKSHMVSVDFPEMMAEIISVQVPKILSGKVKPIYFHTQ
Sequence of Estrogen receptor (Homo sapiens) (P03372 whole entry, looked up): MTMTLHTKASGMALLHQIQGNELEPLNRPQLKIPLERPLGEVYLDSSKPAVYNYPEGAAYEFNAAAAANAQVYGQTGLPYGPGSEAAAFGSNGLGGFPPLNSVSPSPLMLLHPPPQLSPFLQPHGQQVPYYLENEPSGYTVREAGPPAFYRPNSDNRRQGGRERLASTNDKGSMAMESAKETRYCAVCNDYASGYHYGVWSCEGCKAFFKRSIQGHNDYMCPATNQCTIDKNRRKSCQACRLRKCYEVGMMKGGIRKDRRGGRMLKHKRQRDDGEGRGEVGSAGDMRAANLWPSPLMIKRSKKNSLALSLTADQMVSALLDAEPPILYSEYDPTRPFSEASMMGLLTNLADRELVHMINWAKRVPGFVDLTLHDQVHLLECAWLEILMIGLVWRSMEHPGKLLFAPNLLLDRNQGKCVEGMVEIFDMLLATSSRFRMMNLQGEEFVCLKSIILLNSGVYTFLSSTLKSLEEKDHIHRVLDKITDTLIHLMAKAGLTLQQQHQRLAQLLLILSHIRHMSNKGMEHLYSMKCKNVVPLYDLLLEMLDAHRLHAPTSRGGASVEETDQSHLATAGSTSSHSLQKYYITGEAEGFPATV
Sequence of Estrogen receptor beta (Homo sapiens) (Q92731 whole entry, looked up): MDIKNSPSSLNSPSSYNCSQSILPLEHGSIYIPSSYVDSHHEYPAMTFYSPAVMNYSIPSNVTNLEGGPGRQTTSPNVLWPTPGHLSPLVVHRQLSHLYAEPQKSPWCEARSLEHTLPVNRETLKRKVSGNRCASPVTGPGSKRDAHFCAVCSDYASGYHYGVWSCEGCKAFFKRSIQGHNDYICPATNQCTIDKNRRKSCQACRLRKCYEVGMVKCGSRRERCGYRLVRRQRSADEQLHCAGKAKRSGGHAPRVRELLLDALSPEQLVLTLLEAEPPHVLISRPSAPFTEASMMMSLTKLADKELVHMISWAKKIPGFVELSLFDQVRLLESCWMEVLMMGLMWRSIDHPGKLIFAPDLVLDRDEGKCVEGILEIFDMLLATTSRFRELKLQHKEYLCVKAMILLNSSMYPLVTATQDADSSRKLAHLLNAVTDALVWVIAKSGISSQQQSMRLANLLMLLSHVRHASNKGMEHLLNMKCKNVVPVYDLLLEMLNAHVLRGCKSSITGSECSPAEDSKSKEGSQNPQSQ

CCCOc1ccc2c(c1)CC[C@@H]1[C@@H]2CC[C@]2(C)C(OC)CC[C@@H]12 (some centres not stated)
inactive: [1] | [2] | [3] | [5] | [6] | [7] | [8] | [9] | [10] | [11] | [12] | [13] | [14] | [15] | [16]
active: [4] 13.3 µM

COC(=O)C(C)O (configuration not stated)
inactive: [1] | [2] | [3] | [4] | [5] | [6] | [7] | [17] | [8] | [18] | [11] | [12] | [13] | [14] | [15] | [16]

CN1CCN(N)CC1
inactive: [1] | [2] | [3] | [4] | [5] | [6] | [7] | [17] | [8] | [9] | [19] | [10] | [11] | [12] | [13] | [14] | [15] | [16]

CC(=O)O[C@H]1CC[C@@]2(C)C(=CC[C@@H]3[C@@H]2CC[C@]2(C)C(C(C)=O)=CC[C@@H]32)C1
inactive: [1] | [2] | [3] | [5] | [6] | [7] | [18] | [9] | [19] | [10] | [11] | [12] | [13] | [14] | [15] | [16]
active: [4] 11.9 µM
